Screens: PubChem, several laboratories
Compounds with a hit are over-represented: about 1.8% of the library has one in this group of screens.
MBD2 inh – inhibitors of human MBD2 binding to methylated oligonucleotide. AID 686964. Q9UBB5. TR-FRET. inhibition, % at 4.4 µM. hit rate 0.31% among 370,000; in the data active means inhibition above about 13%
UBC13 inh – blocks human UBC13 polyubiquitin chain formation | inhibition, % at 20 µM | hit rate 0.47% among 330,000 | TR-FRET; in the data active means inhibition above about 45%, passing the limit was not always enough
UHRF1 MBD2 ctr – blocks human UHRF1 binding to methylated DNA | Q96T88 | UHRF1 binding to methylated oligo, TR-FRET | inhibition, % at 4.4 µM | hit rate 0.75% among 370,000 | AID 687016; in the data active means inhibition above about 21%;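 further: UHRF1 SRA domain binding a hemimethylated CpG hairpin DNA probe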
Target sequence (Q96T88 whole entry, looked up, the tested form may be a part): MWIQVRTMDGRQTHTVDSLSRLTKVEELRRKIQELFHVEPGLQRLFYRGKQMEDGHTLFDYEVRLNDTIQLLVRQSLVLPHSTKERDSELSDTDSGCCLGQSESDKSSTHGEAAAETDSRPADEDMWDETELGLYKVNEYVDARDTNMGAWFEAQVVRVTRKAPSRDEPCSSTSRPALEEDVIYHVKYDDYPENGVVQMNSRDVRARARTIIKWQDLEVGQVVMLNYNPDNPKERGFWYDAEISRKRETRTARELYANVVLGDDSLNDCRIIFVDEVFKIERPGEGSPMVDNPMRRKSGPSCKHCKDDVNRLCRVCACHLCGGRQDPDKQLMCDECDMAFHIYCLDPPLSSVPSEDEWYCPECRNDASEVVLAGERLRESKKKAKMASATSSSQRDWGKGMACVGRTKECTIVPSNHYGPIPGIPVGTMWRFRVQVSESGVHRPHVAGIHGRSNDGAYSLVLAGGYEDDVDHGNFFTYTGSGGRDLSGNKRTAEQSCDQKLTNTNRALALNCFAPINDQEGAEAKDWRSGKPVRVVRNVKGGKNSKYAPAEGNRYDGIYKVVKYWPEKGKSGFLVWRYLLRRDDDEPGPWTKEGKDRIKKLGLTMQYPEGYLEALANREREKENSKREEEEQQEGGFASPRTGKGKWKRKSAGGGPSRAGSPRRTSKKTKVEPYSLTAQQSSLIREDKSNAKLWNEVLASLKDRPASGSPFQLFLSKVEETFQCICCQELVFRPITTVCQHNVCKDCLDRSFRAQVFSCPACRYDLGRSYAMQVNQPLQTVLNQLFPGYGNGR
Neddyl block – cullin neddylation inhibition; TR-FRET cullin neddylation, biochemical; calls only at 25 µM; hit rate 0.58% among 360,000; in the data active means inhibition above about 36%
Neddyl conf – confirmation of human cullin neddylation inhibitors; calls only at 25 µM; TR-FRET cullin neddylation biochemical assay; shares compounds with Neddyl block; hit rate 13% among 1,800; in the data active means inhibition above about 40%;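 further: neddylation substrate is the cullin 1 ring ligase complex with SKP2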
Of the large screens only hits and unclear results are named; the others gave an inactive call (follow-up assays come after a bar, where shown).

CCC1CCc2c(sc(N)c2C(N)=O)C1 (centres undefined)	none
COc1ccc(/C=C2\SC(=S)N(CCC(=O)Nc3ccc(C(=O)O)cc3)C2=O)cc1OC	none (no result: MBD2 inh, UHRF1 MBD2 ctr)
Cn1c(SCC(=O)N/N=C/c2ccc([N+](=O)[O-])s2)nnc1-c1ccc(Cl)cc1	none
CC1CCC(NC(=O)C2CCC(CNS(=O)(=O)c3ccccc3)CC2)CC1 (centres undefined)	none
COc1ccc(NC(=O)CN(c2ccccc2)S(=O)(=O)N(C)C)cc1Cl	none
CN(C)c1ccc(/C=N/NC(=O)CNC(=O)c2ccc3c(c2)OCCO3)cc1	Neddyl block active
Cc1ccc(-n2[nH]c3c4c(ccc3c2=O)C(=O)c2ccccc2C4=O)cc1	UHRF1 MBD2 ctr 27
COc1cccc(/C=C/C(=O)OCC(=O)c2cc(C)n(CC3CCCO3)c2C)c1OC (centres undefined)	Neddyl block active | Neddyl conf inactive
COc1ccc(S(=O)(=O)Nc2nc3ccccc3nc2Nc2cccc(C(=O)O)c2)cc1	Neddyl block active | Neddyl conf inactive
COc1ccc(-c2cc(C(=O)Nc3ccc(OC)c(OC)c3)no2)cc1	Neddyl block active | Neddyl conf inactive
O=C(Nc1nncs1)c1cccnc1Cl	UHRF1 MBD2 ctr 24.9
COc1ccc2ccc(=O)oc2c1CC(O)C(C)(C)O (centres undefined)	none (not shown: Neddyl block)
O=C(O)C1CSC2(c3ccc4c(c3)OCCO4)CCC(=O)N12 (centres undefined)	none
COc1ccc(Cl)cc1Cn1c(C)c(C(=O)NCc2cccc(C(F)(F)F)c2)sc1=O	none (no result: UBC13 inh)
COc1ccc(/C(O)=C2\C(=O)C(=O)N(CC3CCCO3)C2c2cc(OC)ccc2OC)cc1 (centres undefined)	none
Cc1ccc2nc(NCCCN3CCOCC3)c(C=NCCCN3CCOCC3)c(=O)n2c1	Neddyl block active (no result: UBC13 inh) | Neddyl conf inactive
Cn1nc(/C=C/c2ccccc2)ccc1=O	Neddyl block active | Neddyl conf inactive
O=C(NCc1ccccc1)N(Cc1cc2cc3c(cc2[nH]c1=O)OCO3)CC1CCCO1 (centres undefined)	Neddyl block active | Neddyl conf inactive
Cc1cc2nc(CS)[nH]c2cc1C	none
CCOC(=O)c1ccc(NC(=O)Nc2ccc(OC)c(OC)c2)cc1	none
O=C(O)C(=Cc1ccncc1)c1cccc2ccccc12	none (no result: UBC13 inh)
CCOc1ccc(S(=O)(=O)NCc2ccncc2)cc1NC(=O)c1ccccc1	none
O=C(O)c1ccc(CNCc2cccc(OCc3ccc(F)cc3)c2)cc1	none
Cc1cccc(C)c1NC(=O)C(C1CC1)n1c(=O)c(-c2ccccc2)nc2ccccc21 (centres undefined)	Neddyl block active (no result: UBC13 inh) | Neddyl conf active
CCC1CCCCN1CCCNC(=O)c1cc2c(=O)[nH]c3ccccc3c2n1C (centres undefined)	Neddyl block active | Neddyl conf inactive
C=CCN(CC=C)Cc1c(C)[nH]c2ccc(C(=O)OCC)cc2c1=O	Neddyl block active | Neddyl conf inactive
COC(=O)c1nc2cc3c(cc2c(C)c1C(=O)OC)OCO3	Neddyl block active | Neddyl conf active
C#CCOCCOCCOCCNc1nc(N2CCN(C(=O)[C@H](CCCN=C(N)N)n3cc(C(N)[C@@H](C)CC)nn3)CC2)nc(N2CCN(C(=O)[C@H](CCC(=O)O)n3cc([C@@H](N)CC(N)=O)nn3)CC2)n1 (some centres undefined)	none
C=CCNC(=S)Nc1ccc(N2CCOCC2)c(S(=O)(=O)Nc2ccccc2Cl)c1	none
Cc1ccc2nc(-c3ccc(Cl)cc3)c(Cc3ccccc3C(F)(F)F)n2c1	none (no result: UBC13 inh)
CN1CCC(N(C)C(=O)c2cc(S(=O)(=O)N3CCOCC3)ccc2Cl)CC1	none
COc1ccc(-c2nn(-c3ccccc3)cc2CO)cc1OC	Neddyl block active | Neddyl conf inactive
O=C(C1CCCCC1)N1CCN(C(=O)C2CCCCC2)CC1	none
CC(C)N(Cc1ccccc1)C(=O)C1CCN(c2ncnc3c2nc2n3CCCCC2)CC1	none
O=C(Nc1ccc(Oc2ccsc2C(=O)O)cc1)c1ccccc1	none
COC(=O)c1cc(C#N)c(OC(C)C)nc1C	none
COc1cccc(/C=N/n2nnnc2N)c1OCc1ccccc1Cl	Neddyl block active
O=C(CN1CCC(NC(=O)Nc2ccc3c(c2)OCO3)CC1)Nc1ccc2c(c1)OCCO2	none (no result: UBC13 inh, Neddyl block)
COc1ccc2oc(=O)c(C(=O)NCCc3ccc(OC)c(OC)c3)cc2c1	Neddyl block active | Neddyl conf inactive
COc1cc(C(=O)OC2CCCCC2=O)cc(OC)c1C (centres undefined)	UHRF1 MBD2 ctr 22.6
Cc1ccc(-n2c(SCC(=O)OC(C)C)nnc2-c2ccncc2)cc1	Neddyl block active | Neddyl conf inactive
Cc1ccc(Nc2ccc(C(=O)NCCc3ccccc3)cn2)cc1	Neddyl block active | Neddyl conf inactive
CC(=O)Nc1cccc(C(=O)NC2CCCc3c2cnn3-c2ccccc2F)c1 (centres undefined)	none
CCN(CC)C(=S)SC1=CCS(=O)(=O)C1	UHRF1 MBD2 ctr 26
CCOC(=O)C1=C(C)NC(=O)NC1c1ccc(Cl)cc1Cl (centres undefined)	none
COc1ccc(OC)c(CN2CCC(C(=O)N3CCOCC3)CC2)c1	none
CCc1ccc2c(c1)C(=O)C[C@]1(CCC[C@H](C)C1)O2	Neddyl block active | Neddyl conf inactive
Cc1nn(-c2ccccc2)c2nc(Cl)c(C(=O)O)cc12	none (not shown: Neddyl block)
Oc1ccc(Cl)cc1C=Nc1ccccc1Br	none
O=C(CCc1ccccc1)Nc1nnc(-c2ccccn2)o1	Neddyl block active | Neddyl conf active
CC(=O)N(c1ccccc1)c1nc(/C=C/C(=O)O)cs1	none
O=C(c1ccccc1)N(CCO)Cc1cc2cc3c(cc2[nH]c1=O)OCCO3	Neddyl block active | Neddyl conf inactive
CC(=C/c1ccco1)/C=N/NC(=O)Cc1cccn1C	none
Cc1ccc2c(c1)COc1c3ccc(C(=O)NC(C)C)cc3nn1-2	Neddyl block active | Neddyl conf active
Cn1c(N/N=C/c2cccs2)nc2c1c(=O)n(Cc1ccccc1)c(=O)n2C	Neddyl block active | Neddyl conf inactive
O=c1[nH]c2ccccc2cc1CN(Cc1ccco1)S(=O)(=O)c1ccc(F)cc1	UHRF1 MBD2 ctr 23
CCCN(C(=O)Cn1nc(C)c([N+](=O)[O-])c1C)c1c(N)n(Cc2ccccc2)c(=O)[nH]c1=O	none
CC(C)(C)NC(=O)C(c1ccccc1)n1c(=O)c(-c2ccccc2)nc2ccccc21 (centres undefined)	Neddyl block active (no result: UBC13 inh) | Neddyl conf inactive
COC(=O)N/N=C/c1ccc(OC(=O)/C=C/c2ccco2)cc1	Neddyl block active | Neddyl conf inactive
CCOc1ccc(NC(=O)CN(C)C(=O)c2ccccc2OCc2cccc(C)c2)cc1OCC	none
Cc1ccc(NC(=O)c2cc3ccccc3cc2O)cc1	Neddyl block active | Neddyl conf inactive
COC(=O)Cc1ccc(NC(=S)N2CCC(Cc3ccccc3)CC2)cc1	none
O=C(O)c1cccc(S(=O)(=O)N2Cc3ccccc3C2)c1	none
CCCN1C2CCCC1CC(NC(=S)Nc1cccc(C)c1C)C2 (centres undefined)	none
O=C(C(c1ccccc1)c1ccccc1)N1CCN(CCN2C(=O)c3cccc4cccc(c34)C2=O)CC1	none
CC1(C)Nc2ccccc2C(=O)N1NC(=O)c1ccccc1	Neddyl block active | Neddyl conf inactive
Nc1ccc(C(=O)N/N=C/c2cn(Cc3ccccc3)c3ccccc23)cc1	Neddyl block active | Neddyl conf inactive
